{"source": "PubChem BioAssay AID1347056", "about": "(Sanford-Burnham Center for Chemical Genomics, 2019)", "note": "Hit rate of the full screen: of about 360,000 compounds, about 3,600 (1%) were called active. The full list was thinned out, with actives kept by preference. Unmarked numbers belong to inactive results.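 Rule for the calls: active = compounds whose plate-normalised and pattern-corrected inhibition of the luciferase reporter signal at the single screening dose is 50% or more; inactive = the rest.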"}
{"test": "inhibitors of TROY-driven NF-kB signaling, primary screen, Q293 LMP1-TROYcd cells, NF-kB luciferase, uHTS (AID 1347056)", "conditions": "Q293 LMP1-TROYcd NF-kB luciferase reporter, 4 h; at 10 µM; stronger effect = higher value"}
{"smiles": "CCOC(=O)CCC(NC(=O)c1ccc(CNc2nc3cc(C(F)(F)F)ccc3nc2C(=O)OCC)cc1)C(=O)OCC", "note": "(stereo not given)", "inhibition": "-25.2%"}
{"smiles": "CCCN(CCC)CCNC(=O)c1cc2c(C)nc3ccccc3c2o1", "inhibition": "-8.54%"}
{"smiles": "Cc1ccc(S(=O)(=O)N(C)C)cc1NC(=O)C(C)OC(=O)c1ccc2ccccc2n1", "note": "(stereo not given)", "inhibition": "-2.57%"}
{"smiles": "CC(=O)c1c(C)[nH]c(C(=O)OCC(=O)Nc2c(C)cccc2C)c1C", "inhibition": "14.6%"}
{"smiles": "CC(=O)Nc1cccc(-c2cc(NC=O)c3ncc(-c4ccc(F)c(Cl)c4)n3c2)c1", "inhibition": "83.1% (active)"}
{"smiles": "Cc1ccc(S(=O)(=O)N2CCC(C(=O)N[C@@H](C)C(=O)NCc3ccco3)CC2)cc1", "inhibition": "13.7%"}
{"smiles": "COc1ccc(N2CCN(CCCNC(=O)C3CCN(S(=O)(=O)N4CCOCC4)CC3)CC2)cc1", "inhibition": "91.5% (active)"}
{"smiles": "Cc1ccc2nc(SCc3nnc(-c4ccccc4[N+](=O)[O-])o3)c(C#N)cc2c1", "inhibition": "2.86%"}
{"smiles": "Cc1cc(C)cc(NC(=S)NCCc2c[nH]c3ccccc23)c1", "inhibition": "1.03%"}
{"smiles": "CCOc1ccc(-c2cc(C(=O)N/N=C/c3ccc(O)cc3)c3ccccc3n2)cc1", "inhibition": "42.4%"}
{"smiles": "CC(C)c1ccc2c(c1)c(SC(C)(C)C)c(CC(C)(C)C(=O)O)n2Cc1ccc(Cl)cc1", "inhibition": "65.6% (active)"}
{"smiles": "O=C(Cn1cnc2ccccc2c1=O)NCC1COc2ccccc2O1", "note": "(stereo not given)", "inhibition": "-4.41%"}
{"smiles": "COc1cccc(N2C(=O)CC(N3CCc4ccccc4C3)C2=O)c1", "note": "(stereo not given)", "inhibition": "2.65%"}
{"smiles": "Cc1cc(C(C)(C)C)cc(C)c1N", "inhibition": "2.63%"}
{"smiles": "CN(CCC(=O)Nc1cc(S(=O)(=O)N(C)C)ccc1Cl)CC(=O)Nc1ccc(F)cc1", "inhibition": "1.42%"}
{"smiles": "O=C(Nc1cc(-c2nn(CC(=O)N3CCCCC3)c(=O)c3ccccc23)ccc1N1CCOCC1)c1ccc(Cl)cc1", "inhibition": "-10.6%"}
{"smiles": "CCOc1ccc(C(C(=O)NC2CCCC2)N(C(=O)c2snc(C(N)=O)c2N)C2CCCC2)cc1", "note": "(stereo not given)", "inhibition": "-0.96%"}
{"smiles": "COc1ccccc1N(C)S(=O)(=O)c1ccc(Cl)c(C(=O)Nc2ccncc2)c1", "inhibition": "-12.4%"}
{"smiles": "CC(Oc1ccc2c(-c3ccccc3)cc(=O)oc2c1)C(=O)NC(Cc1c[nH]c2ccccc12)C(=O)O", "note": "(stereo not given)", "inhibition": "-3.69%"}
{"smiles": "Cc1ccccc1C(=O)Nc1cccc(-c2nnc(SCC(=O)O)n2C)c1", "inhibition": "18.5%"}
{"smiles": "Cc1ccc(-n2c(SCC(=O)N3CCC(C(=O)O)CC3)nc3ccccc3c2=O)cc1C", "inhibition": "28.8%"}
{"smiles": "Cc1ccc(CCN2CC(C(=O)O)CC2=O)cc1", "note": "(stereo not given)", "inhibition": "-21.4%"}
{"smiles": "COc1ccc(NC(=S)SC)cc1OC", "inhibition": "55.6% (active)"}
{"smiles": "Cc1cccc(NC(=O)CSc2nc3[nH]ncc3c(=O)[nH]2)c1", "inhibition": "80.2% (active)"}
{"smiles": "NC(=O)C1(C(N)=O)OC1c1ccc(Cl)cc1Cl", "note": "(stereo not given)", "inhibition": "-4.3%"}
{"smiles": "CN1C(=O)/C(=C/C=C2\\SCCN2C)OC1=S", "inhibition": "-2.27%"}
{"smiles": "O=C(COC(=O)c1ccccn1)NNC(=O)c1ccc([N+](=O)[O-])cc1", "inhibition": "-4.92%"}
{"smiles": "O=C1c2ccccc2C(=O)N1CCC(c1ccccc1)c1ccco1", "note": "(stereo not given)", "inhibition": "-65.2%"}
{"smiles": "Cc1ccc(SCC(=O)Nc2ccc3c(c2)OCCO3)cc1", "inhibition": "-62.5%"}
{"smiles": "O=C(Nc1ccc2c(c1)OCCO2)c1ccc(Cl)c(S(=O)(=O)N2CCCCC2)c1", "inhibition": "54.4% (active)"}
{"smiles": "OCc1nc(CO)n(Cc2ccccc2)n1", "inhibition": "11.6%"}
{"smiles": "Cc1sc(NC(=O)C2=COCCO2)c(C#N)c1C", "inhibition": "-29.2%"}
{"smiles": "Cc1ccc(-c2cn3cc(C)ccc3n2)cc1", "inhibition": "86.4% (active)"}
{"smiles": "CC1(c2ccccc2)NC(=O)N(CC(=O)Nc2cc(Cl)ccc2N2CCOCC2)C1=O", "note": "(stereo not given)", "inhibition": "-24.9%"}
{"smiles": "OCCNCCOc1ccc(Cl)c(Cl)c1", "inhibition": "10.3%"}
{"smiles": "O=C(O)C1=C[C@H](c2cccs2)C[C@H](OCCCCO)O1", "inhibition": "-7.03%"}
{"smiles": "Cc1nc2cc(NC(=O)CSc3nc4c(C)cccc4cc3C#N)ccc2s1", "inhibition": "4.28%"}
{"smiles": "CC1CN(C(=O)c2ccccc2NS(=O)(=O)c2cccc([N+](=O)[O-])c2)CC(C)O1", "note": "(stereo not given)", "inhibition": "8.71%"}
{"smiles": "CC1CCN(c2ccc3c(c2)S(=O)(=O)c2cc(C(=O)O)ccc2C3=O)CC1", "inhibition": "-46.1%"}
{"smiles": "O=C(O)c1cccnc1Sc1ncnc2sc3c(c12)CCC3", "inhibition": "10.5%"}
{"smiles": "Cc1cc(NS(=O)(=O)c2ccc(NC(=O)c3cccnc3)cc2)nc(C)n1", "inhibition": "9.3%"}
{"smiles": "CCC(Oc1ccccc1C)C(=O)Nc1ccc(S(=O)(=O)Nc2cc(C)on2)cc1", "note": "(stereo not given)", "inhibition": "-0.38%"}
{"smiles": "O=C(Nc1sc2c(c1-c1nc3ccccc3[nH]1)CCCC2)C1CC1", "inhibition": "-11.2%"}
{"smiles": "Cc1ccc(SCC(=O)c2cc(C)c(OC(=S)N(C)C)c(C)c2)cc1", "inhibition": "63.3% (active)"}
{"smiles": "CC(Sc1nncn1C)C(=O)Nc1ccccc1-c1ccccc1", "note": "(stereo not given)", "inhibition": "-16.4%"}
{"smiles": "O=c1[nH][nH]c(C(F)(F)F)c1C=NCc1ccccc1Cl", "inhibition": "-4.3%"}
{"smiles": "COC(=O)c1sc(NC(=O)c2ccc(OC)cc2OC)nc1C", "inhibition": "66.7% (active)"}
{"smiles": "CN(C)c1nc(=Nc2cccc(Cl)c2)ss1", "inhibition": "-31.5%"}
{"smiles": "CCOC(=O)C(C)n1nc(-c2ccccc2)c2ccccc2c1=O", "note": "(stereo not given)", "inhibition": "7.19%"}
{"smiles": "O=C(Cc1ccc(Cl)cc1)NC1CCS(=O)(=O)C1", "note": "(stereo not given)", "inhibition": "3.91%"}
{"smiles": "Cc1cc(C(=O)COC(=O)CNC(=O)c2ccc(F)cc2)c(C)n1Cc1ccco1", "inhibition": "71.1% (active)"}
{"smiles": "Fc1ccccc1-c1cc2cc3c(cc2cn1)OCO3", "inhibition": "-40.9%"}
{"smiles": "CCN(CCCNC(=O)CCn1c(=O)[nH]c2ccsc2c1=O)c1ccccc1", "inhibition": "0.42%"}
{"smiles": "CSc1ccccc1C(=O)Nc1cccc(C(C)=O)c1", "inhibition": "8.76%"}
{"smiles": "CCn1c(C(C)NC(=O)c2ccc(C)cc2)n[nH]c1=S", "note": "(stereo not given)", "inhibition": "21.8%"}
{"smiles": "CC(CNc1ccc([N+](=O)[O-])c2cccnc12)Nc1c([N+](=O)[O-])cc(C(F)(F)F)cc1[N+](=O)[O-]", "note": "(stereo not given)", "inhibition": "9.66%"}
{"smiles": "Cc1ccc2occ(/C=N/NC(=O)c3ccccc3C)c(=O)c2c1", "inhibition": "57.9% (active)"}
{"smiles": "Oc1c(Cl)cc(Cl)c(Cl)c1Cc1c(O)c(Cl)cc(Cl)c1Cl", "inhibition": "80.3% (active)"}
{"smiles": "COc1ccccc1C(=O)c1ccccc1C(=O)c1ccccc1", "inhibition": "9.22%"}
{"smiles": "CCN(CC)C(=O)c1sc2nc(-c3ccccc3)ccc2c1N", "inhibition": "69.8% (active)"}
{"smiles": "CCc1nc2ccc(C(=O)N3CCN(S(=O)(=O)CC)CC3)cn2c1N(C=O)CCC(C)C", "inhibition": "0.5%"}
{"smiles": "OC[C@@H]1CN(Cc2cccs2)C[C@H](n2cnc3c(NC4CCCC4)ncnc32)O1", "inhibition": "-12%"}
{"smiles": "COc1cccc2c1C(=O)c1c(O)c3c(c(O)c1C2=O)CC(O)(C(C)=NNC(=O)c1ccc(Cl)c(Cl)c1)CC3OC1CC(N)C(O)C(C)O1", "note": "(stereo not given)", "inhibition": "69.6% (active)"}
{"smiles": "CN1c2ccc([N+](=O)[O-])cc2C(C)(C)C12C=Cc1cc(C(=O)O)ccc1O2", "note": "(stereo not given)", "inhibition": "4.3%"}
{"smiles": "Cc1ccc(S(=O)(=O)N2CCCCC2)cc1NC(=O)CCNC(=O)c1ccccc1", "inhibition": "-24.1%"}
{"smiles": "N#Cc1c(-c2cccs2)nc(SCC(=O)c2ccc(Br)cc2)[nH]c1=O", "inhibition": "18.2%"}
{"smiles": "CC(=O)N1CCN(c2ccccc2NC(=S)NC(=O)c2cc3ccccc3o2)CC1", "inhibition": "5.79%"}
{"smiles": "COc1ccc(OC)c(C(=O)NC2CCCc3c2cnn3-c2cc(C)cc(C)c2)c1", "note": "(stereo not given)", "inhibition": "-13.7%"}
{"smiles": "O=C(Cc1ccccc1)Nc1ccc(NC(=O)c2cccnc2)cc1", "inhibition": "17.2%"}
{"smiles": "COc1cc2cc(C(=O)N/N=C/c3cccc(OC)c3OC)[nH]c2cc1OC", "inhibition": "69.2% (active)"}
{"smiles": "Cc1ccccc1-n1nc(C)c2c1N=C1C(Cl)=CC(Cl)=CN1C2c1ccc(C(=O)O)cc1", "note": "(stereo not given)", "inhibition": "1.29%"}
{"smiles": "CCC1Oc2ccccc2N(CC(=O)NCCCN2CCN(CC)CC2)C1=O", "note": "(stereo not given)", "inhibition": "1.63%"}
{"smiles": "C/C(=N\\Nc1nc(Nc2ccccc2)nc(N2CCOCC2)n1)c1cccs1", "inhibition": "-8.45%"}
{"smiles": "COc1ccc(CNC(=O)CN(Cc2ccc(Cl)cc2)S(C)(=O)=O)cc1", "inhibition": "6.51%"}
{"smiles": "N#Cc1cccc(NC(=O)c2cc(C3CCCCN3C(=O)CCc3ccccc3)on2)c1", "note": "(stereo not given)", "inhibition": "19.9%"}
{"smiles": "Cc1ccsc1C(=O)OCC(=O)c1cc(C)n(CC2CCCO2)c1C", "note": "(stereo not given)", "inhibition": "78.8% (active)"}
{"smiles": "CN1C(=O)CC(c2ccccc2)C1=O", "note": "(stereo not given)", "inhibition": "0.86%"}
{"smiles": "COc1ccccc1NC(=S)N1CCN(C(c2ccccc2)c2ccccc2)CC1", "inhibition": "16.1%"}
{"smiles": "O=C(NC(=S)Nc1ccccc1C(=O)O)c1ccc(-c2ccc(Br)cc2)o1", "inhibition": "79.8% (active)"}
{"smiles": "CCS(=O)(=O)N1Cc2ccccc2CC1C(=O)Nc1nc2ccc(F)cc2s1", "note": "(stereo not given)", "inhibition": "42.9%"}
{"smiles": "N#Cc1c(-c2ccccc2)nc(SCc2cccc(C(F)(F)F)c2)[nH]c1=O", "inhibition": "41.2%"}
{"smiles": "CC(C)(C)OC(=O)NCCCCCC(=O)N/N=C/c1coc2ccccc2c1=O", "inhibition": "-22.3%"}
{"smiles": "O=C(Nc1ccccc1Cl)/C(Cl)=C(\\Cl)S(=O)c1ccccc1", "note": "(stereo not given)", "inhibition": "86.9% (active)"}
{"smiles": "COCCCNC(=O)CNC(=S)N(Cc1cc(OC)c(OC)c(OC)c1)C1CCCC1", "inhibition": "10.9%"}
{"smiles": "Cc1cc(CNC(=O)C2CCC(=O)N(CCc3ccc(Cl)cc3)C2)no1", "note": "(stereo not given)", "inhibition": "-13%"}
{"smiles": "CSc1nnc(NC(=O)c2nc(S(=O)(=O)Cc3ccc(C)cc3)ncc2Cl)s1", "inhibition": "-5.7%"}
{"smiles": "CC1=CC=CN2C1=NC(=O)CC2(C)C(=O)N(CC(=O)NC1CCCC1)c1ccccc1C", "note": "(stereo not given)", "inhibition": "6.68%"}
{"smiles": "CC(=O)c1ccc(S(=O)(=O)NCCC(=O)N2CCN(c3ccccn3)CC2)cc1", "inhibition": "0.71%"}
{"smiles": "Cc1ccc(CNCc2ccc3c(c2)OCO3)c(C)c1", "inhibition": "-5.84%"}
{"smiles": "COc1cc2c(cc1OC)C(C)N(S(=O)(=O)c1cnc(Cl)c(Cl)c1)CC2", "note": "(stereo not given)", "inhibition": "62.8% (active)"}
